# Laboratory results from article PMC6602471.
# The full ranking holds about 1,300 sequences; the median of “log fluorescence intensity” is about 8.9, and the highest 2% start at about 13. This is one part of a sample in which the highest values are shown more often than they occur.
# Biological target: T1, ELK1 (Homo sapiens, UniProt P19419 1-428)
# T1 sequence: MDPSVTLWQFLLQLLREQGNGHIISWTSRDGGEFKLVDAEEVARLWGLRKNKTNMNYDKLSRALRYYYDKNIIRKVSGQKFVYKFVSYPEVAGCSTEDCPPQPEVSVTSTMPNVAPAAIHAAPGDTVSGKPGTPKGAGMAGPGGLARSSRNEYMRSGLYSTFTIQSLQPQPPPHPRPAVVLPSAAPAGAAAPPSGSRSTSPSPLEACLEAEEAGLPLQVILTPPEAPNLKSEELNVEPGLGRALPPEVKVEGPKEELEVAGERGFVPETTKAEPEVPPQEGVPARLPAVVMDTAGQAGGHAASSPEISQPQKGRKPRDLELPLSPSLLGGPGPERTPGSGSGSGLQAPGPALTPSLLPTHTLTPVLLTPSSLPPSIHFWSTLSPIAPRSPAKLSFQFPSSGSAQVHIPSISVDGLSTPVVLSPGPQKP
# Experiment: custom PBM; custom protein-binding microarray; buffer, salt, pH and temperature not stated; high values mean tight binding
# Settings: dsDNA, one strand shown
row,Sequence,binding signal
1,CGGAAGTGTCGTAAACATCGGATATCCGGTTCTTCTGTCTTGATTCGCTTGACGCTGCTG,12.6 log fluorescence intensity
2,TATTAATTTCTGCCCTTATTCGCACGTGCCATAACAGTCTTGATTCGCTTGACGCTGCTG,8.91 log fluorescence intensity
3,CGGAAGTGTCGTAAACTTCGGATATCCGGTTCTTCTGTCTTGATTCGCTTGACGCTGCTG,12.3 log fluorescence intensity
4,CGGAAGCGTCGTAAACGTCGGATATCCGGTTCTTCTGTCTTGATTCGCTTGACGCTGCTG,12.5 log fluorescence intensity
5,TACTGATTTATATATGCGAATGCACATGAATAGACCGTCTTGATTCGCTTGACGCTGCTG,8.91 log fluorescence intensity
6,CGGAAGTGTCGTAAACGTCGGTTATCCGGTTCTTCTGTCTTGATTCGCTTGACGCTGCTG,10.1 log fluorescence intensity
7,CGGAAGTGTCGTAAACGTCGGATATACGGTTCTTCTGTCTTGATTCGCTTGACGCTGCTG,9.29 log fluorescence intensity
8,GCTGCTGCGGTGCATACCCCACCGGATGTGACCTCGGTCTTGATTCGCTTGACGCTGCTG,10.1 log fluorescence intensity
9,CACAATTTGTACAGTAATGTAGCACGCGTAACTCCTGTCTTGATTCGCTTGACGCTGCTG,8.91 log fluorescence intensity
10,GCTGCTGCGGTGCATACCCCACAGGATGTGACCCCGGTCTTGATTCGCTTGACGCTGCTG,9.08 log fluorescence intensity
11,TAAAGGGAAGACGGGTGTGGTAGTTCCGGGTATTAAGTCTTGATTCGCTTGACGCTGCTG,11.2 log fluorescence intensity
12,CGGAAGTGTCGTAAACGTCGCATATCCGGTTCTTCTGTCTTGATTCGCTTGACGCTGCTG,11.6 log fluorescence intensity
13,GCTGCTGCGGTGCATACCCCACCGGATGTGACTCCGGTCTTGATTCGCTTGACGCTGCTG,10.3 log fluorescence intensity
14,CCGAAGTGTCGTAAACGTCGGATATCCGGTTCTTCTGTCTTGATTCGCTTGACGCTGCTG,12.6 log fluorescence intensity
15,GTGCATAGGATCCCATCCAACACACGTGTTAAAATGGTCTTGATTCGCTTGACGCTGCTG,9 log fluorescence intensity
16,CAGCATAGTACTTCTTCCCTGAAGCAATTGATAACCGTCTTGATTCGCTTGACGCTGCTG,8.98 log fluorescence intensity
17,CACAGTTTTTACAGTAATGTAGCACGCGTAACTCCTGTCTTGATTCGCTTGACGCTGCTG,8.91 log fluorescence intensity
18,TGTCGGGTAAGGGAATGTAGATCACGTGAATGAAGAGTCTTGATTCGCTTGACGCTGCTG,9.1 log fluorescence intensity
19,TGTCGGGTAAGGGAATGTAGATCACGTGAATGAATAGTCTTGATTCGCTTGACGCTGCTG,8.98 log fluorescence intensity
20,CGGAAGGGTCGTAAACGTCGGATATCCGGTTCTTCTGTCTTGATTCGCTTGACGCTGCTG,12.1 log fluorescence intensity
21,TCCGGCTACCAGCTCCACCCACTTCAGTCCTTGTAGGTCTTGATTCGCTTGACGCTGCTG,9.06 log fluorescence intensity

row,Sequence,binding signal
1,TAAAGGGAAGACGGTTGTGGTAGGTCCGGGTATTAAGTCTTGATTCGCTTGACGCTGCTG,8.98 log fluorescence intensity
2,TAAAGGGAAGACGGTTGTGGTAGATCCGGGTATTAAGTCTTGATTCGCTTGACGCTGCTG,9.61 log fluorescence intensity
3,CTGGGACTTGACCCAACTCTGCTACGTGGGTCGTTTGTCTTGATTCGCTTGACGCTGCTG,8.94 log fluorescence intensity
4,CACAATTTTTACAGTAATGTAGCATGCGTAACTCCTGTCTTGATTCGCTTGACGCTGCTG,8.94 log fluorescence intensity
5,CACAATTTTTACAGTAATGTAGCACGCGTAGCTCCTGTCTTGATTCGCTTGACGCTGCTG,9.06 log fluorescence intensity
6,CGGAAGTGTCGTAAACGTCGGATATCCGGTTCTCCTGTCTTGATTCGCTTGACGCTGCTG,12.6 log fluorescence intensity
7,CGGAAGTGTCGTTAACGTCGGATATCCGGTTCTTCTGTCTTGATTCGCTTGACGCTGCTG,12.6 log fluorescence intensity
8,GATTTATTTCTGCCCTTATTCGCACGTGCCATAACAGTCTTGATTCGCTTGACGCTGCTG,8.91 log fluorescence intensity
9,GTGTATAGGATCCCATCCAACACACGGGTTAAAATGGTCTTGATTCGCTTGACGCTGCTG,8.95 log fluorescence intensity
10,CGGAAGTGTCGTAAAGGTCGGATATCCGGTTCTTCTGTCTTGATTCGCTTGACGCTGCTG,12.4 log fluorescence intensity
11,CAGCATAGGACTTCTTCCCTGAAACAATTGATAACCGTCTTGATTCGCTTGACGCTGCTG,8.97 log fluorescence intensity
12,CGGGAGTGTCGTAAACGTCGGATATCCGGTTCTTCTGTCTTGATTCGCTTGACGCTGCTG,12.1 log fluorescence intensity
13,CGGAAGTGTCGTAAACGTCGGATATCCGGTGCTTCTGTCTTGATTCGCTTGACGCTGCTG,12.5 log fluorescence intensity
14,GCTGCTGCGGTGCATACCCCACCGGATGTGCCCCCGGTCTTGATTCGCTTGACGCTGCTG,10.2 log fluorescence intensity
15,TAAAGGGAAGACGGTTGTGGTAGTTCCGGGTACTAAGTCTTGATTCGCTTGACGCTGCTG,11.3 log fluorescence intensity
16,CAGCATAGGACTCCTTCCCTGAAGCAATTGATAACCGTCTTGATTCGCTTGACGCTGCTG,8.92 log fluorescence intensity
17,GTGTATAGGATCCCATCCAACACACGTATTAAAATGGTCTTGATTCGCTTGACGCTGCTG,9.05 log fluorescence intensity
18,CACAATTTTTACAGTAATGTAGCACGCGGAACTCCTGTCTTGATTCGCTTGACGCTGCTG,8.97 log fluorescence intensity
19,TAAAGGGAAGACGGTTGTGGTAGTTCCGGGTTTTAAGTCTTGATTCGCTTGACGCTGCTG,11.2 log fluorescence intensity
20,CGGAAGTGTCGTAAACGTCGGATATCCGGTTCTTCCGTCTTGATTCGCTTGACGCTGCTG,13 log fluorescence intensity
21,TCCGGCTACCAGCTCCACCCAATTCAGGCCTTGTAGGTCTTGATTCGCTTGACGCTGCTG,8.93 log fluorescence intensity

row,Sequence,binding signal
1,GCTGCTGCGGTGCATAGCCCACCGGATGTGACCCCGGTCTTGATTCGCTTGACGCTGCTG,10.4 log fluorescence intensity
2,CGGAAGTGTCGTAAACGTCGGATATCCGGTTCTTATGTCTTGATTCGCTTGACGCTGCTG,12.4 log fluorescence intensity
3,CGGAAGTGTCGTAAACGTCGGATATCCGGTTCTTTTGTCTTGATTCGCTTGACGCTGCTG,12.5 log fluorescence intensity
4,TACTGACTTCTATATGCGAATGCACATGAATAGACCGTCTTGATTCGCTTGACGCTGCTG,8.96 log fluorescence intensity
5,CTGGGACTTGACCCAACTCTGCCACGTGGGTCGTATGTCTTGATTCGCTTGACGCTGCTG,8.98 log fluorescence intensity
6,GGAAAAAGGCCCAGGGTAACTCCGGAAGTGGGCTTAGTCTTGATTCGCTTGACGCTGCTG,10.4 log fluorescence intensity
7,CGGAAGTGTCGTAAACGTCGGATATCCGGTTCTACTGTCTTGATTCGCTTGACGCTGCTG,12.4 log fluorescence intensity
8,CGGAAGTGTGGTAAACGTCGGATATCCGGTTCTTCTGTCTTGATTCGCTTGACGCTGCTG,12 log fluorescence intensity
9,CGGAAGTGTCGTAAACGTCGGATATCCGGTTATTCTGTCTTGATTCGCTTGACGCTGCTG,12.5 log fluorescence intensity
10,AGGAAGTGTCGTAAACGTCGGATATCCGGTTCTTCTGTCTTGATTCGCTTGACGCTGCTG,12.3 log fluorescence intensity
11,CGTAAGTGTCGTAAACGTCGGATATCCGGTTCTTCTGTCTTGATTCGCTTGACGCTGCTG,12.4 log fluorescence intensity
12,CTGCATAGGACTTCTTCCCTGAAGCAATTGATAACCGTCTTGATTCGCTTGACGCTGCTG,8.94 log fluorescence intensity
13,ATGGGACTTGACCCAACTCTGCCACGTGGGTCGTTTGTCTTGATTCGCTTGACGCTGCTG,8.96 log fluorescence intensity
14,GGAAAAAGGCCCAGGGTAACACCGGAAGTGGGCGTAGTCTTGATTCGCTTGACGCTGCTG,10.9 log fluorescence intensity
15,TACTGACTTATATATGCGGATGCACATGAATAGACCGTCTTGATTCGCTTGACGCTGCTG,9.12 log fluorescence intensity
16,GGAAAAAGGCCCAGGGTACCACCGGAAGTGGGCTTAGTCTTGATTCGCTTGACGCTGCTG,11.1 log fluorescence intensity
17,TAAAGGGAAGACGGTTGTGGTAGTTCCGGGGATTAAGTCTTGATTCGCTTGACGCTGCTG,10.9 log fluorescence intensity
18,CGGAAGTGTCGTAAACGTCGGATATCCGGTTCTTCGGTCTTGATTCGCTTGACGCTGCTG,12.4 log fluorescence intensity
19,GACTAATTTCTGCCCTTATTCGCACGTGCCATAACAGTCTTGATTCGCTTGACGCTGCTG,8.95 log fluorescence intensity
20,TCCGGCTACCAGCGCCACCCACTTCAGGCCTTGTAGGTCTTGATTCGCTTGACGCTGCTG,8.91 log fluorescence intensity
21,CGGAAGTGTCGTGAACGTCGGATATCCGGTTCTTCTGTCTTGATTCGCTTGACGCTGCTG,11.8 log fluorescence intensity

row,Sequence,binding signal
1,CCCAATTTTTACAGTAATGTAGCACGCGTAACTCCTGTCTTGATTCGCTTGACGCTGCTG,8.98 log fluorescence intensity
2,CGGAAGTGTCGTAAACGGCGGATATCCGGTTCTTCTGTCTTGATTCGCTTGACGCTGCTG,12.6 log fluorescence intensity
3,CGGAAGTGTCGAAAACGTCGGATATCCGGTTCTTCTGTCTTGATTCGCTTGACGCTGCTG,12.4 log fluorescence intensity
4,CGGAAGTGTCGCAAACGTCGGATATCCGGTTCTTCTGTCTTGATTCGCTTGACGCTGCTG,12.5 log fluorescence intensity
5,CGGAAGTGTCGTAAACGTCTGATATCCGGTTCTTCTGTCTTGATTCGCTTGACGCTGCTG,11.1 log fluorescence intensity
6,CGGAAGTGTCCTAAACGTCGGATATCCGGTTCTTCTGTCTTGATTCGCTTGACGCTGCTG,12.4 log fluorescence intensity
7,CAGAAGTGTCGTAAACGTCGGATATCCGGTTCTTCTGTCTTGATTCGCTTGACGCTGCTG,12.6 log fluorescence intensity
8,TCCGGCTACCAGCTCCACCCACTTCATGCCTTGTAGGTCTTGATTCGCTTGACGCTGCTG,8.92 log fluorescence intensity
9,CGGAAGTGGCGTAAACGTCGGATATCCGGTTCTTCTGTCTTGATTCGCTTGACGCTGCTG,12.1 log fluorescence intensity
10,GCTGATGCGGTGCATACCCCACCGGATGTGACCCCGGTCTTGATTCGCTTGACGCTGCTG,10.2 log fluorescence intensity
11,TCCGGCTACCAGGTCCACCCACTTCAGGCCTTGTAGGTCTTGATTCGCTTGACGCTGCTG,8.9 log fluorescence intensity
12,TAAAGGGAAGACGCTTGTGGTAGTTCCGGGTATTAAGTCTTGATTCGCTTGACGCTGCTG,11 log fluorescence intensity
13,GGAAAAAGGCCCAGGGAAACACCGGAAGTGGGCTTAGTCTTGATTCGCTTGACGCTGCTG,11.4 log fluorescence intensity
14,CACAATTTTTACAGTAATGTAGCACGCGTAATTCCTGTCTTGATTCGCTTGACGCTGCTG,8.98 log fluorescence intensity
15,GGAAAAAGGCCCAGGGTAACACCGGAAGCGGGCTTAGTCTTGATTCGCTTGACGCTGCTG,10.5 log fluorescence intensity
16,GCTGCCGCGGTGCATACCCCACCGGATGTGACCCCGGTCTTGATTCGCTTGACGCTGCTG,10.5 log fluorescence intensity
17,CGGAAGTGTCGTATACGTCGGATATCCGGTTCTTCTGTCTTGATTCGCTTGACGCTGCTG,12.5 log fluorescence intensity
18,TGTCAGGTAAGGGAATGTAGATCACGTGAATGAAAAGTCTTGATTCGCTTGACGCTGCTG,8.9 log fluorescence intensity
